From PubChem BioAssay (NCI)
The panel holds about 83,000 compounds, 20% with a hit somewhere; the sample as a whole holds those more often.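 Method: cells in 96-well plates; compound added at one concentration; 48 h incubation; percent growth measured; values under 10 scored active.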 Values without a mark were called inactive. The source made the active and inactive calls.

What was measured:
Assay in all cases: NCI-60 one-dose screen, 48 h (100 = growth as untreated, 0 = no growth, -100 = all killed)
Details in all cases: 10 µM unless noted
SK-MEL-2 melanoma = system: SK-MEL-2 melanoma
SN12C renal = system: SN12C renal
UO-31 renal = system: UO-31 renal
TK-10 renal = system: TK-10 renal
ACHN renal = system: ACHN renal
CAKI-1 renal = system: CAKI-1 renal
A498 renal = system: A498 renal
CCRF-CEM leukemia = system: CCRF-CEM leukemia
MOLT-4 leukemia = system: MOLT-4 leukemia
SR leukemia = system: SR leukemia
RPMI-8226 leukemia = system: RPMI-8226 leukemia
OVCAR-8 ovarian = system: OVCAR-8 ovarian
OVCAR-5 ovarian = system: OVCAR-5 ovarian
OVCAR-4 ovarian = system: OVCAR-4 ovarian
SK-OV-3 ovarian = system: SK-OV-3 ovarian
IGROV1 ovarian = system: IGROV1 ovarian
OVCAR-3 ovarian = system: OVCAR-3 ovarian
HS 578T breast = system: HS 578T breast
NCI/ADR-RES ovarian = system: NCI/ADR-RES ovarian
EKVX NSCLC = system: EKVX NSCLC

Cc1ccc(/C=C/C(=O)c2ccc(N)cc2)c(C)c1
growth (SK-MEL-2 melanoma): 99%
growth (SN12C renal): 4.51% (active)
growth (UO-31 renal): 11.7%
growth (TK-10 renal): 106%
growth (ACHN renal): 39.3%
growth (CAKI-1 renal): 84.1%
growth (A498 renal): 97.3%
growth (CCRF-CEM leukemia): -45.3% (active)
growth (MOLT-4 leukemia): -41.1% (active)
growth (SR leukemia): -45.1% (active)
growth (RPMI-8226 leukemia): 33%
growth (OVCAR-8 ovarian): 17.3%
growth (OVCAR-5 ovarian): 103%
growth (OVCAR-4 ovarian): 73%
growth (SK-OV-3 ovarian): 122%
growth (IGROV1 ovarian): 12%
growth (OVCAR-3 ovarian): 21.7%
growth (HS 578T breast): 100%

COc1cc(NCC(O)CN(CC(C)C)CC(C)C)c2nc(C)ccc2c1 (centres undefined)
growth (SK-MEL-2 melanoma): 99%
growth (SN12C renal): 92.3%
growth (UO-31 renal): 66.9%
growth (TK-10 renal): 105%
growth (ACHN renal): 89.4%
growth (CAKI-1 renal): 74.1%
growth (A498 renal): 86.2%
growth (CCRF-CEM leukemia): 115%
growth (MOLT-4 leukemia): 78%
growth (SR leukemia): 102%
growth (RPMI-8226 leukemia): 99.4%
growth (OVCAR-8 ovarian): 87.2%
growth (OVCAR-5 ovarian): 122%
growth (OVCAR-4 ovarian): 40.2%
growth (SK-OV-3 ovarian): 75.2%
growth (IGROV1 ovarian): 86.9%
growth (OVCAR-3 ovarian): 53.2%
growth (HS 578T breast): 85.1%
growth (NCI/ADR-RES ovarian): 92%

Nc1ncc(C#Cc2cncc(NC(=O)c3cccc(C(F)(F)F)c3)c2)c2cccnc12
growth (SK-MEL-2 melanoma): 5.81% (active)
growth (SN12C renal): 50.4%
growth (UO-31 renal): 33.7%
growth (TK-10 renal): 84.8%
growth (ACHN renal): 55.1%
growth (CAKI-1 renal): 68.6%
growth (A498 renal): 62.8%
growth (CCRF-CEM leukemia): 48.5%
growth (MOLT-4 leukemia): 36.8%
growth (SR leukemia): 37.7%
growth (RPMI-8226 leukemia): 60.7%
growth (OVCAR-8 ovarian): 47.5%
growth (OVCAR-5 ovarian): 52.9%
growth (OVCAR-4 ovarian): 25.6%
growth (SK-OV-3 ovarian): 67.3%
growth (IGROV1 ovarian): 40.4%
growth (OVCAR-3 ovarian): 84.6%
growth (HS 578T breast): 27%

Cc1cc(NC(=O)c2cnc(N3CCN(CCOCCOCCOCCOCCC(=O)N[C@H](C(=O)N4C[C@H](O)C[C@H]4C(=O)N[C@@H](C)c4ccc(-c5scnc5C)cc4)C(C)(C)C)CC3)cn2)c2ncccc2c1
growth (SK-MEL-2 melanoma): -17.8% (active)
growth (SN12C renal): -2.01% (active)
growth (UO-31 renal): 75.8%
growth (TK-10 renal): 69.3%
growth (ACHN renal): 37.9%
growth (CAKI-1 renal): 42.9%
growth (A498 renal): 78.6%
growth (CCRF-CEM leukemia): -1.88% (active)
growth (MOLT-4 leukemia): 1.53% (active)
growth (SR leukemia): 7.46% (active)
growth (RPMI-8226 leukemia): -26.5% (active)
growth (OVCAR-8 ovarian): 20.7%
growth (OVCAR-4 ovarian): 14.7%
growth (SK-OV-3 ovarian): 63.9%
growth (IGROV1 ovarian): -37.8% (active)
growth (OVCAR-3 ovarian): -30.8% (active)
growth (HS 578T breast): 6.9% (active)
growth (NCI/ADR-RES ovarian): 90.5%

Cc1ccc2[nH]c(=O)cc(-n3nncc3COc3ccc(C=O)cc3)c2c1
growth (SK-MEL-2 melanoma): 101%
growth (SN12C renal): 106%
growth (UO-31 renal): 62.9%
growth (TK-10 renal): 109%
growth (ACHN renal): 98.9%
growth (CAKI-1 renal): 87.8%
growth (A498 renal): 117%
growth (CCRF-CEM leukemia): 97.9%
growth (MOLT-4 leukemia): 108%
growth (SR leukemia): 102%
growth (RPMI-8226 leukemia): 102%
growth (OVCAR-8 ovarian): 107%
growth (OVCAR-5 ovarian): 101%
growth (OVCAR-4 ovarian): 104%
growth (SK-OV-3 ovarian): 107%
growth (IGROV1 ovarian): 106%
growth (OVCAR-3 ovarian): 102%
growth (HS 578T breast): 96.7%
growth (NCI/ADR-RES ovarian): 109%

Cn1ncc2c(Nc3ccccc3Cl)nc(Cl)nc21
growth (SK-MEL-2 melanoma): 123%
growth (SN12C renal): 92%
growth (UO-31 renal): 101%
growth (TK-10 renal): 119%
growth (ACHN renal): 95.6%
growth (CAKI-1 renal): 99.9%
growth (A498 renal): 178%
growth (CCRF-CEM leukemia): 104%
growth (MOLT-4 leukemia): 125%
growth (RPMI-8226 leukemia): 62.1%
growth (OVCAR-8 ovarian): 113%
growth (OVCAR-5 ovarian): 96.4%
growth (OVCAR-4 ovarian): 96.3%
growth (SK-OV-3 ovarian): 104%
growth (OVCAR-3 ovarian): 164%
growth (HS 578T breast): 136%
growth (NCI/ADR-RES ovarian): 100%

CCN(CC)CCCC(C)Nc1cc(-c2cccc(OC(F)(F)F)c2)nc2ccc(N3CCCC3)cc12 (centres undefined)
growth (EKVX NSCLC): 49.9%
growth (SN12C renal): 38.1%
growth (UO-31 renal): 23.7%
growth (TK-10 renal): 12.2%
growth (ACHN renal): -19.5% (active)
growth (CAKI-1 renal): -53% (active)
growth (A498 renal): 29.4%
growth (CCRF-CEM leukemia): -22.4% (active)
growth (MOLT-4 leukemia): 2.34% (active)
growth (SR leukemia): -31.6% (active)
growth (RPMI-8226 leukemia): -37% (active)
growth (OVCAR-8 ovarian): -5.79% (active)
growth (OVCAR-5 ovarian): 31.1%
growth (OVCAR-4 ovarian): 34.8%
growth (SK-OV-3 ovarian): 82%
growth (IGROV1 ovarian): 29.9%
growth (OVCAR-3 ovarian): 0.648% (active)
growth (HS 578T breast): -22.3% (active)
growth (NCI/ADR-RES ovarian): 13.4%

C=C(C)[C@@H]1CC[C@]2(C(=O)NCCCN(CCC#N)CCC#N)CC[C@]3(C)[C@H](CC[C@@H]4[C@@]5(C)CCC(=O)C(C)(C)[C@@H]5CC[C@]43C)[C@@H]12
growth (SK-MEL-2 melanoma): 105%
growth (SN12C renal): 98.2%
growth (UO-31 renal): 87.3%
growth (TK-10 renal): 98.4%
growth (ACHN renal): 107%
growth (CAKI-1 renal): 94.4%
growth (A498 renal): 102%
growth (CCRF-CEM leukemia): 106%
growth (MOLT-4 leukemia): 110%
growth (SR leukemia): 108%
growth (RPMI-8226 leukemia): 101%
growth (OVCAR-8 ovarian): 97.9%
growth (OVCAR-5 ovarian): 103%
growth (OVCAR-4 ovarian): 92.6%
growth (SK-OV-3 ovarian): 93%
growth (IGROV1 ovarian): 102%
growth (OVCAR-3 ovarian): 107%
growth (HS 578T breast): 96.3%
growth (NCI/ADR-RES ovarian): 103%

C=C(C)[C@@H]1CC[C@]2(CO)CC[C@]3(C)[C@H](CC[C@@H]4[C@@]5(C)CCCNC(C)(C)[C@@H]5CC[C@]43C)[C@@H]12
growth (SK-MEL-2 melanoma): 78.8%
growth (SN12C renal): 45.9%
growth (UO-31 renal): 53.8%
growth (TK-10 renal): 80.8%
growth (ACHN renal): 50.2%
growth (CAKI-1 renal): 38.4%
growth (CCRF-CEM leukemia): 12.4%
growth (MOLT-4 leukemia): 4.4% (active)
growth (SR leukemia): -40.4% (active)
growth (RPMI-8226 leukemia): -36.9% (active)
growth (OVCAR-8 ovarian): 23.5%
growth (OVCAR-5 ovarian): 75%
growth (OVCAR-4 ovarian): 31.8%
growth (SK-OV-3 ovarian): 92.2%
growth (IGROV1 ovarian): 36.3%
growth (HS 578T breast): 46.8%
growth (NCI/ADR-RES ovarian): 44.8%
